About 2,000 (36%) of roughly 5,500 compounds were called active. Not shown: some 18% with an inconclusive outcome. No stated cut-off is given here; in the data, active means normalized growth mostly below about 0.91 (no sharp cut-off); inconclusive means no clear call, values can overlap the other calls; inactive means mostly above about 0.92. Some of the results follow.
Assay: chemical genetic growth profiling, strain panel (AID 1159580);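 further: tested at 20 µM; growth read once vehicle control cultures reached saturation at 30 °C; 1 = growth at the plate median or of vehicle wells; lower values mean less growth of the strain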
Conditions: growth OD

Measured: normalized growth

Cc1cc(C)nc(NS(=O)(=O)c2ccc(N)cc2)n1
inactive: S. cerevisiae deletion strains, locus YJR066W, strain TOR1, hits give low values 0.929 | S. cerevisiae deletion strains, locus YJR075W, strain HOC1, hits give low values 0.98 | S. cerevisiae deletion strains, locus YKL009W, strain mrt4, hits give low values 0.961 | S. cerevisiae deletion strains, locus YKL068W, hits give low values 0.982 | S. cerevisiae deletion strains, locus YKL085W, strain MDH1 (second series), hits give low values 0.971 | S. cerevisiae deletion strains, locus YKL085W, strain MDH1, hits give low values 0.971 | S. cerevisiae deletion strains, locus YKL160W, strain elf1, hits give low values 1 | S. cerevisiae deletion strains, locus YKL190W, strain CNB1, hits give low values 1 | S. cerevisiae deletion strains, locus YKR001C, strain vps1, hits give low values 0.98 | S. cerevisiae deletion strains, locus YKR026C, strain gcn3, hits give low values 0.985 | S. cerevisiae deletion strains, locus YKR091W, strain srl3, hits give low values 0.958 | S. cerevisiae deletion strains, locus YLL001W, strain dnm1, hits give low values 1.03 | S. cerevisiae deletion strains, locus YLL026W, hits give low values 0.993 | S. cerevisiae deletion strains, locus YLL041C, strain sdh2, hits give low values 0.975 | S. cerevisiae deletion strains, locus YLR027C, strain aat2, hits give low values 0.985 | S. cerevisiae deletion strains, locus YLR039C, strain RIC1, hits give low values 0.981 | S. cerevisiae deletion strains, locus YLR058C, strain SHM2, hits give low values 0.986 | S. cerevisiae deletion strains, locus YLR102C, strain apc9, hits give low values 0.984 | S. cerevisiae deletion strains, locus YLR113W, strain HOG1, hits give low values 0.975 | S. cerevisiae deletion strains, locus YLR221C, strain rsa3, hits give low values 0.958 | S. cerevisiae deletion strains, locus YLR258W, strain gsy2, hits give low values 0.977 | S. cerevisiae deletion strains, locus YLR262C, strain YPT6 (second series), hits give low values 0.972 | S. cerevisiae deletion strains, locus YLR262C, strain YPT6, hits give low values 0.986 | S. cerevisiae deletion strains, locus YLR268W, strain sec22, hits give low values 0.952 | S. cerevisiae deletion strains, locus YLR320W, strain mms22, hits give low values 0.957 | S. cerevisiae deletion strains, locus YLR330W, strain CHS5, hits give low values 0.988 | S. cerevisiae deletion strains, locus YLR342W, strain FKS1 (second series), hits give low values 0.999 | S. cerevisiae deletion strains, locus YLR342W, strain FKS1, hits give low values 0.996 | S. cerevisiae deletion strains, locus YLR357W, strain rsc2, hits give low values 0.975 | S. cerevisiae deletion strains, locus YLR370C, strain arc18, hits give low values 0.984 | S. cerevisiae deletion strains, locus YLR371W, strain rom2, hits give low values 0.961 | S. cerevisiae deletion strains, locus YLR384C, strain iki3, hits give low values 0.985 | S. cerevisiae deletion strains, locus YLR418C, strain cdc73, hits give low values 1.02 | S. cerevisiae deletion strains, locus YML016C, strain PPZ1, hits give low values 0.995 | S. cerevisiae deletion strains, locus YML032C, strain rad52, hits give low values 0.98 | S. cerevisiae deletion strains, locus YML120C, strain ndi1, hits give low values 0.976 | S. cerevisiae deletion strains, locus YML124C, strain tub3, hits give low values 0.981 | S. cerevisiae deletion strains, locus YMR058W, strain fet3, hits give low values 0.986 | S. cerevisiae deletion strains, locus YMR078C, strain ctf18, hits give low values 0.98 | S. cerevisiae deletion strains, locus YMR125W, strain sto1, hits give low values 0.947 | S. cerevisiae deletion strains, locus YMR129W, hits give low values 0.974 | S. cerevisiae deletion strains, locus YMR205C, strain PFK2, hits give low values 0.988 | S. cerevisiae deletion strains, locus YMR223W, strain ubp8, hits give low values 1.02 | S. cerevisiae deletion strains, locus YMR231W, strain pep5, hits give low values 1.02 | S. cerevisiae deletion strains, locus YMR307W, strain GAS1, hits give low values 1.02 | S. cerevisiae deletion strains, locus YNL067W, strain RPL9B, hits give low values 0.996 | S. cerevisiae deletion strains, locus YNL071W, strain lat1, hits give low values 0.973 | S. cerevisiae deletion strains, locus YNL128W, strain TEP1, hits give low values 0.97 | S. cerevisiae deletion strains, locus YNL183C, strain NPR1, hits give low values 0.967 | S. cerevisiae deletion strains, locus YNL209W, strain ssb2, hits give low values 0.975 | S. cerevisiae deletion strains, locus YNL233W, strain BNI4, hits give low values 0.997 | S. cerevisiae deletion strains, locus YNL248C, strain rpa49, hits give low values 0.909 | S. cerevisiae deletion strains, locus YNL250W, strain rad50, hits give low values 0.986 | S. cerevisiae deletion strains, locus YNL271C, strain bni1, hits give low values 0.993 | S. cerevisiae deletion strains, locus YNL298W, strain CLA4, hits give low values 0.963 | S. cerevisiae deletion strains, locus YNL307C, strain MCK1, hits give low values 0.978 | S. cerevisiae deletion strains, locus YNL322C, strain KRE1 (second series), hits give low values 0.971 | S. cerevisiae deletion strains, locus YNL322C, strain KRE1, hits give low values 0.997 | S. cerevisiae deletion strains, locus YNR049C, strain mso1, hits give low values 0.963 | S. cerevisiae deletion strains, locus YNR052C, strain pop2, hits give low values 0.97 | S. cerevisiae deletion strains, locus YOL006C, strain TOP1, hits give low values 1.07 | S. cerevisiae deletion strains, locus YOL012C, strain htz1 1.13 | S. cerevisiae deletion strains, locus YOL147C, strain pex11, hits give low values 0.991 | S. cerevisiae deletion strains, locus YOR001W, strain rrp6, hits give low values 1 | S. cerevisiae deletion strains, locus YOR061W, strain CKA2, hits give low values 1 | S. cerevisiae deletion strains, locus YOR069W, strain VPS5, hits give low values 0.988 | S. cerevisiae deletion strains, locus YOR070C, strain gyp1, hits give low values 0.98 | S. cerevisiae deletion strains, locus YOR080W, strain dia2, hits give low values 0.983 | S. cerevisiae deletion strains, locus YOR083W, strain WHI5, hits give low values 0.983 | S. cerevisiae deletion strains, locus YOR106W, strain vam3, hits give low values 1.02 | S. cerevisiae deletion strains, locus YOR136W, strain idh2, hits give low values 0.996 | S. cerevisiae deletion strains, locus YOR144C, strain elg1, hits give low values 0.991 | S. cerevisiae deletion strains, locus YOR184W, strain ser1, hits give low values 0.979 | S. cerevisiae deletion strains, locus YOR231W, strain MKK1, hits give low values 0.995 | S. cerevisiae deletion strains, locus YOR265W, strain rbl2, hits give low values 0.981 | S. cerevisiae deletion strains, locus YOR270C, strain vph1, hits give low values 0.97 | S. cerevisiae deletion strains, locus YOR290C, strain snf2, hits give low values 0.943 | S. cerevisiae deletion strains, locus YOR316C, strain cot1, hits give low values 0.971 | S. cerevisiae deletion strains, locus YPL051W, strain arl3, hits give low values 0.995 | S. cerevisiae deletion strains, locus YPL078C, strain atp4, hits give low values 0.99 | S. cerevisiae deletion strains, locus YPL106C, strain sse1, hits give low values 0.914 | S. cerevisiae deletion strains, locus YPL240C, strain hsp82, hits give low values 0.979 | S. cerevisiae deletion strains, locus YPL256C, strain CLN2, hits give low values 0.954 | S. cerevisiae deletion strains, locus YPR119W, strain clb2, hits give low values 0.978 | S. cerevisiae deletion strains, locus YPR141C, strain kar3, hits give low values 0.973 | S. cerevisiae deletion strains, locus YPR163C, strain tif3, hits give low values 0.981 | S. cerevisiae deletion strains, locus YPR167C, strain met16, hits give low values 0.971 | S. cerevisiae deletion strains, strain wtn01, hits give low values 0.981 | S. cerevisiae strains, strain wild type, hits give low values 0.995

From PubChem BioAssay AID1159580 (chemical genetic matrix, 2015)
